Measurements from PubChem BioAssay (NCATS).
“And” between values parts separate entries of the source, which are not always exact repeats. Identical values can stand only once. Records with an inconclusive call do not appear. Values without a mark were called inactive. The call rests on the fitted dose curve; in most records, active means well fitted curve in either direction with a large enough effect (not every such curve was filed as active); inconclusive means small, poorly fitted or top-dose-only effect, or another doubt; inactive means flat fitted curve, though single readings scatter.

Assay: AP1 Signaling Pathway (AID 357);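 further: ME-180 reporter cells stimulated with EGF at its EC50 level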
Settings: ME-180 AP-1-bla reporter, EGF-induced, beta-lactamase ratio, 5 h; at 17.2 µM (top of the series)
Description: NCGC Assay Overview: Activator protein-1 (AP-1), a transcription factor, plays an important role in tumor genesis by regulating genes involved in cell proliferation, differentiation, apoptosis, and angiogenesis. AP-1 activity is induced by a complex network of signaling pathways that involves extracellular signals, such as growth factors. The AP-1 protein complex formed from c-Fos and c-Jun binding to the AP-1 response element results in transcriptional activation of genes containing such elements within their promoter. Low molecular weight molecules have been discovered and developed to modulate various components of these signaling pathways, for example, MAP kinase inhibitors. However, many points of pathway modulation remain untested due to the lack of chemical probes making this signaling locus of general interest. Using a beta-lactamase reporter-gene under control of the AP-1 response element, a cell-based assay [CellSensor(TM) AP-1-bla ME-180 developed by Invitrogen Corp.] was used to measure EGF-induced signaling. Library compounds were measured for their ability to modulate positively or negatively the action of EC50 EGF on reporter gene activity. Compounds were screened in a titration series in 1536-well format. Positive and negative modulators were identified based on the AC50 values derived from the screening data.
NCGC Assay Protocol Summary: 2500 cells/5uL in Opti-MEM medium containing 0.5% dialyzed FBS, 0.1 mM NEAA, 1 mM sodium pyruvate and 10 mM HEPES was dispensed into 1536-well plates and cells were cultured at 37 degrees Celsius overnight. […] After centrifugation at 1000 rpm for 2 seconds the plates were incubated at 37 degrees Celsius for 5 hours. 1 uL of CCF4-dye mixture was added to each well. After incubated at room temperature for 2.5 hours the plates were measured on an EnVision plate reader at Excitation 405nm, Emission1=460nm and Emission 2=530nm. The %Activity was determined from the ratio of 460nm/530nm.
On the % scale 0 is the no-effect control and ±100 the full control effect.

SMILES	activity change, negative = inhibition
CCCn1c(=O)c2[nH]c(C3CCCC3)nc2n(CCC)c1=O	-7.55%
COc1ccc(C(=O)NCc2cccnc2)cc1C(=O)NCc1cccnc1	9.58%
COc1ccc(-c2ccc(N)[n+](CCCC(=O)O)n2)cc1	-6.26%
CC(C)NC[C@H](O)COc1ccc(CC(N)=O)cc1	-3.59% and 11.3%

Same assay, conditions: ME-180 AP-1-bla reporter, EGF-induced, beta-lactamase ratio, 5 h; at 38 µM (top of the series)

SMILES	activity change, negative = inhibition
CCCn1c(=O)c2[nH]c(C3CCCC3)nc2n(CCC)c1=O	-12.1%
COc1ccc(C(=O)NCc2cccnc2)cc1C(=O)NCc1cccnc1	4.86%
COc1ccc(-c2ccc(N)[n+](CCCC(=O)O)n2)cc1	-9.04%
CC(C)NC[C@H](O)COc1ccc(CC(N)=O)cc1	0.299% and 0.963% and -3.89%

Same assay, conditions: ME-180 (cervical carcinoma) AP-1-bla reporter, EGF-induced, beta-lactamase ratio, 5 h; at 38 µM (top of the series) unless noted

SMILES	activity change, negative = inhibition [%]
CNC(=O)c1cc2c(cn1)[nH]c1ccccc12	0.843
CCN(CC)CCOC(=O)c1cc(Cl)c(N)cc1OC	11.7
Cc1cccc(C(=O)NCN2CCN(c3ccccc3C#N)CC2)c1	-12.1
CCCCCCC/C=C\CCCCCCCCC(=O)O	12.5
COc1cc(CC(=O)O)ccc1O	8.32
O=C(c1ccc2c(c1)OCCO2)N1CCCCC1	1.86
COc1ccccc1N1CCN(CCCNc2c(C)c(=O)n(C)c(=O)n2C)CC1	8.51
O=[N+]([O-])c1cccc2c(Br)[nH]nc12	1.06
CCN(c1nc(N)c(C(=O)N=C(N)N)nc1Cl)C(C)C	29.9
Cc1nc(N=Nc2cc(S(=O)(=O)O)c3cc([N+](=O)[O-])cc(S(=O)(=O)O)c3c2)c(COP(=O)(O)O)c(C=O)c1O	-0.539
O=S(=O)(c1cccc2c(Cl)cccc12)N1CCCNCC1	-0.881
C=CC[C@H](N)C(=O)O	12.7
CC(=O)C(C)=O	-3.27
C=CCn1c(=O)c2c(nc(-c3ccc(S(=O)(=O)O)cc3)n2C)n(C)c1=O	7.93
Cn1c(=O)[nH]c2ncn(C)c2c1=O	0.808
O=C(O)c1ccccc1Nc1ccccc1	4.51

SMILES	activity change, negative = inhibition [%]
Nc1nc2[nH]c(=O)cnc2c(=O)[nH]1	6.93
Cc1nc(N=Nc2ccc(S(=O)(=O)O)cc2S(=O)(=O)O)c(COP(=O)(O)O)c(C=O)c1O	-10.9
CC(=O)N[C@@H](Cc1c[nH]c2ccccc12)C(=O)OCc1cc(C(F)(F)F)cc(C(F)(F)F)c1	10.1
Oc1ccc(Cn2cc[nH]c2=S)cc1	-3.65
NCCCNCCCCNCCCN	11.4
O=c1onc2n1-c1cc(Br)ccc1OC2	1.26
NC(=O)c1ccccc1	-2.04
N=C(N)c1ccc(N)cc1	6.35
COc1ccc2c(c1)c(CC(=O)O)c(C)n2Cc1ccc(Cl)cc1	-18.2
CC(=O)NCCc1c[nH]c2ccc(O)cc12	-2.23
CC(C)Cn1c(=O)n(C)c(=O)c2[nH]cnc21	0.858
NOCC(=O)O	12.3
NC(N)=NC(N)=Nc1ccccc1	-6.28
NC(=Nc1ccccc1)NC(=O)c1nc(Cl)c(N)nc1N	-5.68
CCCCCCCCCCCCCCC[C@H](O)[C@H](N)CO	5.73
O=c1[nH]ccc2c(O)cccc12	-7.94
